Data published in PubChem BioAssay (Tox21).
Values joined by “and” are separate entries in the source; they are usually repeats but may differ in a detail not shown here. Equal entries are not always repeated. Records with an inconclusive call do not appear. A call without a number means that no potency is given here. Where a structure was tested more than once in an assay, its records may differ in their call. Active and inactive are the calls of the source. Calls follow the shape of the dose curve; as a rule, active = well fitted curve in the direction sought with a large enough effect in the repeat runs; inconclusive = weak or mixed curves; inactive = no such curve, though single readings can be large; an effect the other way counts as inactive or inconclusive.

What was measured:
[1] = Caspase-3/7 induction in HepG2 cells by small molecules, qHTS assay (AID 1346978); also: nearly all actives have a fitted effect of over 15% in size; also: potency is read from the fitted curve at half-maximal effect
How it was run: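 Wild-type HepG2 cells, 2,000/well, settled 5 hr at 37 C and 5% CO2, then compound-treated for 17 hr; caspase-3/7 activity read by luminescent Caspase-Glo 3/7 after 30 min at room temperature.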

[2] = Caspase-3/7 induction in CHO-K1 cells by small molecules, qHTS cell viability counter screen (AID 1346979); also: nearly all actives have a fitted effect of over 35% in size; also: potency is read from the fitted curve at half-maximal effect
How it was run: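 Cytotoxicity counter screen run in parallel with the caspase-3/7 assay: CHO-K1 cells, 16hr compound treatment at 37C, then CellTiter-Fluor for 1hr before fluorescence reading.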

[3] = Caspase-3/7 induction in CHO-K1 cells by small molecules, qHTS assay (AID 1346980); also: nearly all actives have a fitted effect of over 15% in size; also: potency is read from the fitted curve at half-maximal effect
How it was run: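 Wild-type CHO-K1 cells exposed to compounds for 17hr at 37 C, 5% CO2. Caspase-3/7 activity then measured by Caspase-Glo 3/7 luminescence after 30min at room temperature.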

[4] = Caspase-3/7 induction in HepG2 cells by small molecules, qHTS cell viability counter screen (AID 1346981); also: nearly all actives have a fitted effect of over 30% in size; also: potency is read from the fitted curve at half-maximal effect
How it was run: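 Treatment of HepG2 cells with DMSO-delivered compounds ran 16 hr at 37 C following a 5-hr pre-incubation of 2,000 cells/well. CellTiter-Fluor fluorescence, read after 1 hr, served as the viability measure in a qHTS format.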

[5] = target: Cytochrome P450 2D6 (Homo sapiens) (UniProt P10635); assay: Cytochrome P450 Family 2 Subfamily D Member 6 (CYP2D6) small molecule antagonists: luciferase reporter qHTS assay (AID 1671196); also: nearly all actives have a fitted effect of over 50% in size; also: potency is read from the fitted curve at half-maximal effect
Sequence of Cytochrome P450 2D6 (Homo sapiens) (P10635 whole entry, looked up): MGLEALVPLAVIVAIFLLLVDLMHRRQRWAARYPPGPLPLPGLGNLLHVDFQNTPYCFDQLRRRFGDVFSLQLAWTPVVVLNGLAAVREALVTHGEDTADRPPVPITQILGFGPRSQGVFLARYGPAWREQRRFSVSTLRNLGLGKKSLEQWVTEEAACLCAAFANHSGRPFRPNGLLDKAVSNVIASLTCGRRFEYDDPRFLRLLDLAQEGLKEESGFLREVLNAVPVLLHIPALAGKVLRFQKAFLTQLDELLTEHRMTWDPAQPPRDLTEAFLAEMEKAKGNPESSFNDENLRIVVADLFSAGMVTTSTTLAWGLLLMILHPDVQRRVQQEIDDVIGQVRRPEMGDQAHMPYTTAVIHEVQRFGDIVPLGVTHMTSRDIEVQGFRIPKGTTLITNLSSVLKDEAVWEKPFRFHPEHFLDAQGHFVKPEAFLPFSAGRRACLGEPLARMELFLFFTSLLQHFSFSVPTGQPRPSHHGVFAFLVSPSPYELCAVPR
How it was run: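 Chemicals tested for interference with CYP2D6 activity; proluciferin substrate, NADPH regeneration, 1 h at room temperature, luminescent detection.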

[6] = target: Cytochrome P450 2C19 (Homo sapiens) (UniProt P33261); assay: Cytochrome P450 Family 2 Subfamily C Member 19 (CYP2C19) small molecule antagonists: luciferase reporter qHTS assay (AID 1671197); also: nearly all actives have a fitted effect of over 65% in size; also: potency is read from the fitted curve at half-maximal effect
Sequence of Cytochrome P450 2C19 (Homo sapiens) (P33261 whole entry, looked up): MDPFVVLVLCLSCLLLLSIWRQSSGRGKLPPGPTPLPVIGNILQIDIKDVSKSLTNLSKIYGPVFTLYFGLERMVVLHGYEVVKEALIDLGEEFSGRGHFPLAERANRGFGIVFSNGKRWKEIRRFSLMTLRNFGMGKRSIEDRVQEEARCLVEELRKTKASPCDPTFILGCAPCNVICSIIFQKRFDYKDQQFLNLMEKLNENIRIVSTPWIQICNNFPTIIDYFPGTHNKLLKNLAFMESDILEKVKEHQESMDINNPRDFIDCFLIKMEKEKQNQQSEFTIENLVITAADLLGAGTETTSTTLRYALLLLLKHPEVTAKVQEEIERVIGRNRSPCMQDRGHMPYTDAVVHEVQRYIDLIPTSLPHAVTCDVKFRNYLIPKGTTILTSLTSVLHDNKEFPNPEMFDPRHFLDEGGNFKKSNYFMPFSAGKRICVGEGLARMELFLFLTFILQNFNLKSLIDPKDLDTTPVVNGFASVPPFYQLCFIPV
How it was run: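 Quantitative high-throughput screen of the Tox21 library using CYP2C19 with proluciferin substrate. Reaction: NADPH regeneration, 37C, 1 h, after 10 min compound preincubation at room temperature. Readout: luminescence.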

[7] = target: Cytochrome P450 2C9 (Homo sapiens) (UniProt P11712); assay: Cytochrome P450 Family 2 Subfamily C Member 9 (CYP2C9) small molecule antagonists: luciferase reporter qHTS assay (AID 1671198); also: nearly all actives have a fitted effect of over 50% in size; also: potency is read from the fitted curve at half-maximal effect
Sequence of Cytochrome P450 2C9 (Homo sapiens) (P11712 whole entry, looked up): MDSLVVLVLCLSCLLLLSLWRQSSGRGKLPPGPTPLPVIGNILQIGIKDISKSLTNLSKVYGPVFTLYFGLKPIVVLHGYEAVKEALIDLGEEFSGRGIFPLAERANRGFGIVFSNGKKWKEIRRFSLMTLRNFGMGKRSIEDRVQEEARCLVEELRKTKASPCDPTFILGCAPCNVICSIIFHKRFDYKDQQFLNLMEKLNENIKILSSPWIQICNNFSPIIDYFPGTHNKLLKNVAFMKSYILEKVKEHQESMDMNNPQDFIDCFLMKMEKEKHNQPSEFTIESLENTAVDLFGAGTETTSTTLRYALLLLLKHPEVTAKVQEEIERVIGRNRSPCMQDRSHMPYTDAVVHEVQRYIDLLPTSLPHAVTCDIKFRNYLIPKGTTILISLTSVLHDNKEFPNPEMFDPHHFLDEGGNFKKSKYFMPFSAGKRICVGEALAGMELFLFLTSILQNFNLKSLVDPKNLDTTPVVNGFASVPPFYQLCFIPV
How it was run: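 P450-Glo proluciferin substrate with CYP2C9 enzyme; 10 min RT preincubation, then NADPH regeneration 1 h at 37C; luciferin detection reagent 20 min RT, luminescence in relative luminescence units.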

[8] = target: Cytochrome P450 1A2 (Homo sapiens) (UniProt P05177); assay: Cytochrome P450 Family 1 Subfamily A Member 2 (CYP1A2) small molecule antagonists: luciferase reporter qHTS assay (AID 1671199); also: nearly all actives have a fitted effect of over 50% in size; also: potency is read from the fitted curve at half-maximal effect
Sequence of Cytochrome P450 1A2 (Homo sapiens) (P05177 whole entry, looked up): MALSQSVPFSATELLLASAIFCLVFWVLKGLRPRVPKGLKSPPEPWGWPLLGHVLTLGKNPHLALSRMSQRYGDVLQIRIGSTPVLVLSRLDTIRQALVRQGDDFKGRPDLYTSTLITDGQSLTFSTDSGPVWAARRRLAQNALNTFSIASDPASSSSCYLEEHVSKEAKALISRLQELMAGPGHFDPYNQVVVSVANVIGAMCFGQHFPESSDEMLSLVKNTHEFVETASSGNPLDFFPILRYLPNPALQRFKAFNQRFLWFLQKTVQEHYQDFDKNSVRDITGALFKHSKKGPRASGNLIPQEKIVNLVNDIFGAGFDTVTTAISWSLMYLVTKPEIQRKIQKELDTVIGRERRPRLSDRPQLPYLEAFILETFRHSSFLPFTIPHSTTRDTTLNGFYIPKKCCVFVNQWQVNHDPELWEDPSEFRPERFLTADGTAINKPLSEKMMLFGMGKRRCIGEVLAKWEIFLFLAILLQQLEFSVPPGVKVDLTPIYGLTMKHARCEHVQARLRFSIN
How it was run: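 Read-out is luminescence from luciferin detection reagent (20 min) proportional to CYP1A2 activity; compounds in DMSO preincubated 10 min with enzyme and proluciferin substrate, then NADPH regeneration solution, 1 h, room temperature.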

[9] = target: Voltage-gated inwardly rectifying potassium channel KCNH2 (Homo sapiens) (UniProt Q12809); assay: Human Ether-a-go-go-Related Gene (hERG) channel small molecule antagonists: fluorescence cell-based qHTS assay (AID 1671200); also: nearly all actives have a fitted effect of over 50% in size; also: potency is read from the fitted curve at half-maximal effect
Sequence of Voltage-gated inwardly rectifying potassium channel KCNH2 (Homo sapiens) (Q12809 whole entry, looked up): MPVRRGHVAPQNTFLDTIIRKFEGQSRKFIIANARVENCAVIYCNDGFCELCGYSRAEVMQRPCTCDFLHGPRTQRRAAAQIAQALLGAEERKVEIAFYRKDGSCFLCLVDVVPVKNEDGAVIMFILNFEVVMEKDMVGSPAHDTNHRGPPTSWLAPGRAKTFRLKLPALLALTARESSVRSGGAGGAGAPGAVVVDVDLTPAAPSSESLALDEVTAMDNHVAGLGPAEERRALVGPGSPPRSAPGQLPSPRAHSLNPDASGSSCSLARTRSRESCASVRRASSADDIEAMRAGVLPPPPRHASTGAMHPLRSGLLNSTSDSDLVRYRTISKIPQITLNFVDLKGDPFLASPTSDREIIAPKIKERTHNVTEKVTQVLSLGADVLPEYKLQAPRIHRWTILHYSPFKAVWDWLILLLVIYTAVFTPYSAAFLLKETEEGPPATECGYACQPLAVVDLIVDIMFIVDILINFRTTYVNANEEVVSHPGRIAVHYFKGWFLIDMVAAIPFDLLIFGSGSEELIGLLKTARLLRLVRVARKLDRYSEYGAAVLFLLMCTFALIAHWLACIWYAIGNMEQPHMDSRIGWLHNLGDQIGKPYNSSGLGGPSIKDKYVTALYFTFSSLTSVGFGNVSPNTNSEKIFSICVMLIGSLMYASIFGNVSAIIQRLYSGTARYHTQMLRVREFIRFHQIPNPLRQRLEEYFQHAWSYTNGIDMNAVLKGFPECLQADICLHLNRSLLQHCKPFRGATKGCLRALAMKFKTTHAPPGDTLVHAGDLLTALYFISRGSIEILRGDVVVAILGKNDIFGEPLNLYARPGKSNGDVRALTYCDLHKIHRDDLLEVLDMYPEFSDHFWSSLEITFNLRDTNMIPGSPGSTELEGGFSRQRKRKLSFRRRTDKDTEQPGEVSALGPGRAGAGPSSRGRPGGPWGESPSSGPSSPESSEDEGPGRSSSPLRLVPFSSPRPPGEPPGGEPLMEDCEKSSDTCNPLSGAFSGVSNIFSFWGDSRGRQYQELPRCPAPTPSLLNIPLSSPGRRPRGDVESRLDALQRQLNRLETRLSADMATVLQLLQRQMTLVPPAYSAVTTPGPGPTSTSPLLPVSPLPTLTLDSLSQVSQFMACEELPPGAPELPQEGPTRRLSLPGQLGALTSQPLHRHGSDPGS
How it was run: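 Fluorescence at 540 nm emission (480 nm excitation) was recorded kinetically for 2 min at 1-second intervals once the thallium-containing stimulus reached cells previously loaded with FluxOR II dye.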

[10] = target: Nuclear receptor subfamily 1 group I member 2 (Homo sapiens) (UniProt O75469); assay: Human pregnane X receptor (PXR) small molecule agonists, qHTS assay (AID 1346982); also: nearly all actives have a fitted effect of over 35% in size; also: potency is read from the fitted curve at half-maximal effect
Sequence of Nuclear receptor subfamily 1 group I member 2 (Homo sapiens) (O75469 whole entry, looked up): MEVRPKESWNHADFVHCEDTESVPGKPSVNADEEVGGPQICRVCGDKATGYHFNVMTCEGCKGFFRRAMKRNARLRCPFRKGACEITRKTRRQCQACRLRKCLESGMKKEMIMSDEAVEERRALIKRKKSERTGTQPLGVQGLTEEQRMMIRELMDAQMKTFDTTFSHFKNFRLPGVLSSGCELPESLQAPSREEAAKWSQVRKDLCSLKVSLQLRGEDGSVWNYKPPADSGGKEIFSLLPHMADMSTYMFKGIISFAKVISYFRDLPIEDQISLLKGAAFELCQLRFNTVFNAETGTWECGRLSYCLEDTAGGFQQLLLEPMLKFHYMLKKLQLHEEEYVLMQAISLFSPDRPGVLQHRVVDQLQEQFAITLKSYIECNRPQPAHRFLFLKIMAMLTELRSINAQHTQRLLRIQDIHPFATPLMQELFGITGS
How it was run: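 Stable HepG2 line reporting PXR-mediated CYP3A4 expression via luciferase. Treatment: 24 hr with compounds in DMSO at 37 C. Detection: ONE-Glo luminescence.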

[11] = target: Cytochrome P450 3A4 (Homo sapiens) (UniProt P08684); assay: Cytochrome P450 Family 3 Subfamily A Member 4 (CYP3A4) small molecule antagonists: luciferase reporter qHTS assay (AID 1671201); also: nearly all actives have a fitted effect of over 50% in size; also: potency is read from the fitted curve at half-maximal effect
Sequence of Cytochrome P450 3A4 (Homo sapiens) (P08684 whole entry, looked up): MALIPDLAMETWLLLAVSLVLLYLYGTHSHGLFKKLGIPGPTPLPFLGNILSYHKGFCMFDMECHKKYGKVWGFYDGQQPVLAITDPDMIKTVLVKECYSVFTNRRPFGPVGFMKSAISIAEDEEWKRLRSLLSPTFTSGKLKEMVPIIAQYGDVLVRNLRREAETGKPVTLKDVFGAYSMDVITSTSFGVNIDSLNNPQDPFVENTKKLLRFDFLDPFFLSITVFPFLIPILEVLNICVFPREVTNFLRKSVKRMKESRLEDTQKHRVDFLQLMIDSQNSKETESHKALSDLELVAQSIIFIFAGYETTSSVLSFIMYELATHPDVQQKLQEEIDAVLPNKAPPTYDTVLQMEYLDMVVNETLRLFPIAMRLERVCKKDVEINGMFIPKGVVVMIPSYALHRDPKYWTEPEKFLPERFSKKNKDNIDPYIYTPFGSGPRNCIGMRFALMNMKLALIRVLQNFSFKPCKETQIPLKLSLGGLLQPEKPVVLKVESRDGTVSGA
How it was run: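 qHTS, 1536-well. CYP3A4 + proluciferin substrate, cpd 10 min RT → NADPH regen 1 h RT → detection reagent 20 min → luminescence (RLU). Ketoconazole positive control.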

[12] = target: Nuclear receptor subfamily 1 group I member 2 (Rattus norvegicus) (UniProt Q9R1A7); assay: Rat pregnane X receptor (rPXR) activation by small molecules, qHTS assay (AID 1346983); conditions: rPXR luciferase reporter cells, One-Glo luminescence, 24 h; stronger effect = higher value; also: nearly all actives have a fitted effect of over 20% in size
Sequence of Nuclear receptor subfamily 1 group I member 2 (Rattus norvegicus) (Q9R1A7 whole entry, looked up): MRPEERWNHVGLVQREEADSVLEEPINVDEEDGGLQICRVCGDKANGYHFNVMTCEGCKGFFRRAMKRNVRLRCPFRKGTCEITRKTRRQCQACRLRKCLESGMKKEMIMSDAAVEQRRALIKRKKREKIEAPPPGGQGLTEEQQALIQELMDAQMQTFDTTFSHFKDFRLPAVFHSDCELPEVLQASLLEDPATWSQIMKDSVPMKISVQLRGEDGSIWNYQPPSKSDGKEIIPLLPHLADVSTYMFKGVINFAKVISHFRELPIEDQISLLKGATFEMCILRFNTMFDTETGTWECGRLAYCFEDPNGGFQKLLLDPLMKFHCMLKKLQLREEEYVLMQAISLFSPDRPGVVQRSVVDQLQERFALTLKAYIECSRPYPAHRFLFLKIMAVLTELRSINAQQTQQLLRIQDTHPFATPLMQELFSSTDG
How it was run: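 Cell-based rPXR activation assay: rPXR cells, 2,000 per well, rested 5hr at 37 C, then exposed to compounds in DMSO for 24 hr at 37 C. Luciferase activity read by One-Glo luminescence after 30 min at room temperature.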

[13] = target: Nuclear receptor subfamily 1 group I member 2 (Homo sapiens) (UniProt O75469); assay: Human pregnane X receptor (PXR) activation by small molecules, qHTS assay (AID 1346985); also: potency is read from the fitted curve at half-maximal effect; nearly all actives have a fitted effect of over 40% in size
How it was run: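 DPX-2 cells (HepG2 co-transfected with a PXR response element and a CYP3A4-promoter luciferase construct) were seeded at 2,000 per well, rested 5 hr at 37C, then exposed to DMSO-dissolved compounds for 24 hr. Activation was read as luciferase luminescence.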

| Structure (SMILES) | Potency [1] | Potency [2] | Potency [3] | Potency [4] | Potency [5] | Potency [6] | Potency [7] | Potency [8] | Potency [9] | Potency [10] | Potency [11] | max activation [12] | Potency [13] |
| --- | --- | --- | --- | --- | --- | --- | --- | --- | --- | --- | --- | --- | --- |
| CC1=CC(=O)c2ccccc2C1=O | inactive | 24.3 µM (active) and 21.1 µM (active) | inactive | 68.6 µM (active) and inactive | 31.7 µM (active) | 14.2 µM (active) and 15.5 µM (active) | 22.4 µM (active) and 13.8 µM (active) | 1.78 µM (active) and 2.75 µM (active) | 3.89 µM (active) and 7.56 µM (active) |  |  |  |  |
| CCC(=O)/C=C/C1C(C)=CCCC1(C)C (configuration not stated) | inactive | inactive | inactive | inactive | inactive | 44.9 µM (active) and 15.9 µM (active) | 31.7 µM (active) | inactive and 25.2 µM (active) | inactive | 34.5 µM (active) | 71.2 µM (active) and 20 µM (active) |  |  |
| CCN(CC)C(=S)SSC(=S)N(CC)CC | 611 nM (active) and 395 nM (active) | 137 nM (active) and 62.6 nM (active) and 376 nM (active) | inactive | inactive | 32.5 µM (active) |  | 6.33 µM (active) and 4.21 µM (active) and 4.36 µM (active) | 31.7 µM (active) and 21.3 µM (active) and 6.45 µM (active) | 41 µM (active) and inactive | 15.7 µM (active) and 10.6 µM (active) |  |  |  |
| O=C(Cl)c1cccc(C(=O)Cl)c1 | inactive | inactive | inactive | inactive | inactive | 79.6 µM (active) and inactive |  | inactive | inactive |  | inactive |  |  |
| CCCOC(=O)c1cc(O)c(O)c(O)c1 | inactive | 48.3 µM (active) and 30.6 µM (active) | inactive | inactive | 31.6 µM (active) and 35.6 µM (active) | 79.3 µM (active) and 56.4 µM (active) |  | 39.7 µM (active) and 39.9 µM (active) | inactive | 27.3 µM (active) | inactive |  |  |
| c1ccc2n[nH]nc2c1 | inactive | inactive | inactive | inactive | inactive | inactive | inactive | inactive | inactive | inactive | inactive |  |  |
| BrC1CCC(Br)C(Br)CCC(Br)C(Br)CCC1Br (configuration not stated) | inactive | 48.4 µM (active) | 60.9 µM (active) | inactive | inactive | 1.26 µM (active) and 1.34 µM (active) | 10.7 µM (active) | inactive | 15.4 µM (active) | 54.3 µM (active) and 46.1 µM (active) | 1.41 µM (active) and 1.51 µM (active) |  |  |
| O=C(O)CCc1ccccc1 | inactive | inactive | inactive |  | inactive | inactive | inactive | inactive | inactive | inactive | inactive |  |  |
| C=CS(=O)(=O)O | inactive | inactive | inactive | inactive |  | inactive | inactive | inactive | inactive | inactive |  |  |  |
| CC(C)(c1ccccc1)c1ccc(Nc2ccc(C(C)(C)c3ccccc3)cc2)cc1 | inactive |  | inactive | inactive | inactive | inactive | 3.55 µM (active) and 5.64 µM (active) | inactive | inactive | inactive |  |  |  |
| CCCCC/C=C/CC1CC(=O)OC1=O (configuration not stated) | inactive |  | inactive | inactive | inactive |  | inactive | 28.3 µM (active) | inactive | inactive | inactive |  |  |
| CC(C)CCCCCCc1ccc(O)cc1 | 55.4 µM (active) and 68.6 µM (active) | 44 µM (active) and 61.1 µM (active) | 24.8 µM (active) | 55.4 µM (active) | 40.6 µM (active) and inactive | 3.62 µM (active) and 4.48 µM (active) | 9.1 µM (active) and 12.6 µM (active) | 28.8 µM (active) | 39.6 µM (active) |  | 16.2 µM (active) | -6.01% (inactive) | 28.2 µM (active) |
| CC(COc1ccccc1)N(CCCl)Cc1ccccc1 (configuration not stated) | inactive | inactive | inactive | inactive | 570 nM (active) and 448 nM (active) and 692 nM (active) | 2.27 µM (active) and 2.24 µM (active) and 3.47 µM (active) | 28.6 µM (active) and 22.4 µM (active) and 12.3 µM (active) | inactive | 19.7 µM (active) and 24.5 µM (active) |  | inactive |  |  |
| Oc1c(Cl)cc(Cl)cc1Sc1cc(Cl)cc(Cl)c1O | inactive | 15.4 µM (active) and 62.1 µM (active) and 17.2 µM (active) | inactive | 15.4 µM (active) | inactive | 71.2 µM (active) and 79.6 µM (active) and inactive |  | 72.2 µM (active) and inactive | inactive |  | inactive |  |  |
| O=Nc1ccc(Nc2ccccc2)cc1 | inactive | 7.74 µM (active) and 13.7 µM (active) | inactive |  | 28.4 µM (active) and 35.6 µM (active) | 5.67 µM (active) and 8.94 µM (active) | 14.2 µM (active) and 28.3 µM (active) | 16 µM (active) and 28.3 µM (active) | inactive |  | 8.99 µM (active) and 12.6 µM (active) |  |  |
